From PubChem BioAssay
Pf growth 96h: P. falciparum growth inhibition at 96 hours; 320,000 compounds, 6.9% hits; AID 504834; P. falciparum luciferase reporter growth, 96 h; Potency, µM (highest dose often 28.7 µM), without a hit: at the highest dose activity change, negative = inhibition, usual class: inhibitors; further: potency means the concentration at half of the fitted maximal effect; on the % scale 0 is the no-effect control and ±100 the full control effect
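Plates of compound plus infected erythrocytes (2% hematocrit, 0.05% parasitemia final) incubate 96 hours, 37 C, 5% CO2. Detection reagent added; reduced luminescence from the parasites' luciferase reporter flags inhibition.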
Shiga toxin inh: inhibitors of Shiga toxin in Vero cells | Vero cells, Shiga toxin protein synthesis inhibition reporter | inhibition, % at 38.7 µM | 290,000 compounds, 9.2% hits; in the data active means inhibition mostly above about 28%, no sharp cut-off; inactive means mostly below about 43%; further: 0% is about no effect
Cycloheximide cs: counter-screen hit for Shiga toxin inhibitors, cycloheximide; cell reporter, cycloheximide protein synthesis inhibition counterscreen; max response, %; 300,000 compounds, 12% hits; AID 2314; in the data active means max response mostly above about 13%, no sharp cut-off; inactive means mostly below about 14%; further: read at 38.3 µM for the half of the compounds with a filed dose; 0% is about no effect
HCMV antiviral: inhibitors of human cytomegalovirus; activity change, negative = inhibition, % at 57.5 µM; HFF cells, HCMV-luciferase reporter, 72 h; stronger effect = lower value; 410,000 compounds, 4.5% hits; AID 1259415; in the data active means activity change below about -60%; inconclusive means no clear call, values can overlap the other calls; inactive means above about -39%; further: on the % scale 0 is the no-effect control and ±100 the full control effect
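Luciferase read-out from HCMV-luciferase-infected HFFs (MOI 1 PFU/cell) 72 h post infection at 37C; compounds added after 16 h cell attachment; activity normalized between buffer-only basal and Salinomycin (10uM) inhibitor controls.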
Pf growth 48h: P. falciparum growth inhibition at 48 hours (one generation); P. falciparum luciferase growth in erythrocytes, 48 h; Potency, µM (series often up to 28.7 µM), without a hit: top-dose activity change, negative = inhibition, actives largely listed as inhibitors; 310,000 compounds, 5.9% hits; further: potency means the concentration at half of the fitted maximal effect; on the % scale 0 is the no-effect control and ±100 the full control effect
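Read-out is firefly luciferase luminescence from an integrated reporter in P. falciparum, so falling signal marks reduced parasite growth. Infected erythrocytes were at 2% hematocrit and 0.1% parasitemia (final) in Albumax-supplemented RPMI 1640.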
HCV inh: inhibitors of hepatitis C virus infection. 340,000 compounds, 3.4% hits. Huh7.5.1 HCVcc-Cre infection, luciferase reporter, 44 h. Potency, µM (series often up to 41.8 µM), for the others: top-dose activity change, negative = inhibition, hits mostly inhibitors; further: potency means the concentration at half of the fitted maximal effect; on the % scale 0 is the no-effect control and ±100 the full control effect
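Luciferase read-out (15 sec integration) after a 15 min room-temperature substrate step quantifies HCVcc-Cre infection. Cells, 1,000 per well, had compound added 4 h post-plating, then virus at ~0.5 moi, and were cultured 44 h.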
* hit, by the source's call; ? = inconclusive; . = not tested or not shown; [ ] = dose if it differs, or a comment. Most compounds without a hit are left out; they make up all but 21% or so of the library. Unless noted, the call rests on the fitted dose curve; in most records, active means well fitted inhibition curve with a large enough effect; inconclusive means small, poorly fitted or top-dose-only effect, or another doubt; inactive means no such curve, though single readings can be large or run the other way.

SMILES	Pf growth 96h	Shiga toxin inh	Cycloheximide cs	HCMV antiviral	Pf growth 48h	HCV inh
CC1CCc2c(sc3nc(CSc4ncn[nH]4)[nH]c(=O)c23)C1 (stereo not drawn)	18%	12	-1	-27	3%	-9%
Cc1ccc(/C(O)=C2/C(=O)C(=O)N(CCN3CCOCC3)C2c2ccccn2)cc1 (stereo not drawn)	73%	105*	34*	-10	31%	-6%
Cc1cc(CNC(=O)c2cccc(OC3CCN(S(=O)(=O)N(C)C)CC3)c2)on1	?	128*	64*	13	-6%	?
CCCCCCNc1nc(NCc2ccco2)nc(OCC)n1	.	25	17	-2	-10%	5%
COc1ccc(NC(=O)C2CCCN2c2nn3c(=O)cc(C)nc3s2)cc1 (stereo not drawn)	?	-9	2	-5	25%	11%
O=C(Nc1ccc2c(c1)OCCO2)c1cnc2n(c1=O)CCS2	148%	18	30*	4	65%	3%
Cn1c(=O)[nH]c(=O)c2c1nc(N1CCCCC1)n2CCCSc1nc2ccccc2s1	4.1µM*	5	8	-28	?	10µM*
Cc1ccc(-c2nc(CCNC(=O)C(=O)Nc3ccc(C)c(C)c3)cs2)cc1	.	.	.	89	.	.
CSc1ncc(C(=O)N2CCN(c3cccc(C(F)(F)F)c3)CC2)c(C)n1	.	.	.	-28	.	.
CCCc1cc(=O)n2[nH]c(-c3cccc(Br)c3)cc2n1	0%	64*	36*	85	72%	-6%
CCOC(=O)Cn1c(=O)n(-c2cccc(Cl)c2)c2nc(-c3ccccc3Cl)nc(C(N)=O)c21	.	.	.	-12	.	.
CC1CCN(C(=O)c2cc(-c3ccco3)on2)CC1	42%	66*	27*	38	98%	-12%
COc1cc2c(cc1O)CCN[C@@]21CS[C@H]2c3c(OC(C)=O)c(C)c4c(c3C(COC1=O)N1C2C2c3c(cc(C)c(OC)c3O)CC([C@@H]1O)N2C)OCO4 (stereo partly drawn)	2.1µM*	.	.	.	0.0005µM*	.
CCNc1ccc(-c2nc(-c3ccco3)no2)cc1[N+](=O)[O-]	.	.	.	62	.	.
CC1=NN(c2cccc(C(=O)O)c2)C(=O)/C1=C\C=C\c1ccco1	29%	126*	86*	-36	17%	10%
CCCC(=O)N1CCCC1(C)C(=O)Nc1ccc(-n2cccc2)cc1 (stereo not drawn)	.	.	.	-7	.	.
CCOc1ccc(CCNC(=O)Cn2nc(C)n3c(cc4occc43)c2=O)cc1OCC	.	.	.	-1	.	.
Cn1nnnc1SCCCNCc1ccccc1OCc1ccc(F)cc1	.	.	.	-35	.	.
Cc1ccc(S(=O)(=O)N2CCOCC2)cc1NC(=O)COC(=O)CCOc1ccc(C(C)(C)C)cc1	3%	.	.	4	1%	9%
CSc1ccc(/C=C2\C(=N)N3N=C(CC(=O)N4CCCCC4)SC3=NC2=O)cc1	8%	4	-6	-32	2%	13%
CCc1ccccc1NC(=O)N1CCc2cc(OC)c(OC)cc2C1CC(=O)OC (stereo not drawn)	.	.	.	-5	.	.
O=C1C(Cc2ccccc2)Nc2ncnc(N3CCCCC3)c2N1Cc1ccccc1 (stereo not drawn)	.	.	.	-27	.	16%
CN(C)c1ccc(-c2cc(O)c3ncccc3c2)cc1	5.2µM*	.	.	-97*	3.7µM*	.
COc1cccc(/C=C(/C#N)c2nc3ccccc3[nH]2)c1OC(C)C(=O)O (stereo not drawn)	37%	58*	26*	-38	-16%[0.00184 µM]	11%
COc1cc(OC)c(NC(=O)c2cncn2-c2ccc(F)cc2)cc1Cl	-24%	-14	-3	-18	1%	?
SMILES	Pf growth 96h	Shiga toxin inh	Cycloheximide cs	HCMV antiviral	Pf growth 48h	HCV inh
CCOC(=O)c1c(C)[nH]c(C(=O)OCC(=O)N(C)CC(=O)Nc2ccccc2Cl)c1C	-2%	.	.	9	0%	?
C[C@H](O)CC(=O)O	128%	.	.	-4	-10%	-6%
CCN(CC(=O)NCc1cccs1)C(=O)c1cccc(S(=O)(=O)Nc2ccc(OC)cc2)c1	-3%	.	.	-25	?	?
COc1ccc(NC(=S)NC(=O)c2ccc(Br)o2)cc1	23%	96*	67*	13	0%	-17%
c1ccc2c(-c3nc(-c4ccncc4)no3)cccc2c1	32%	63*	21*	153	?	.
CCC(=O)N1c2ccccc2C(C)(c2ccccc2)CC1(C)C (stereo not drawn)	.	.	.	-5	.	.
Cc1ccc(NS(=O)(=O)c2cc(NC(=O)c3ccc4c(c3)NC(=O)CS4)ccc2Cl)c(C)c1	7.4µM*	-20	-2	-94*	-19%	10µM*
